GDH-TPI inh: counter-screen for M. tuberculosis FBA inhibitors: GDH-TPI coupled enzymes | GDH-TPI coupled enzyme counterscreen, NADH absorbance | inhibition, % at 4.8 µM | 360,000 compounds, 1.2% hits | AID 588335; in the data active means inhibition above about 30%;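 further: 0% = DMSO wells and 100% = wells lacking the enzyme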
Mtb betalactam: beta-lactam sensitization of Mtb H37Rv; M. tuberculosis H37Rv growth with meropenem, percent inhibition; inhibition, % at 25 µM; 330,000 compounds, 0.27% hits; call rule not given here;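 further: growth measured after seven days incubation then overnight dye step; 0% = bacteria only wells and 100% = bacteria with antibiotic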
DUSP3 inh: blocks human VHR1 dual specificity phosphatase. P51452. recombinant VHR phosphatase, pNPP absorbance. inhibition, % at 13.3 µM. 290,000 compounds, 0.52% hits. AID 1654; in the data active means inhibition above about 50%
Target sequence (P51452 whole entry, looked up): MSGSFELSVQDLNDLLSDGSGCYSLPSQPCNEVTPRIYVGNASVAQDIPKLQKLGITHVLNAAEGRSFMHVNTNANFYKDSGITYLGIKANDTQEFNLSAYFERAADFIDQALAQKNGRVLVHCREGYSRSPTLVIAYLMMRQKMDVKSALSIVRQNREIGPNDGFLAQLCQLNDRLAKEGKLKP
FBA Mtb inh: inhibitors of M. tuberculosis fructose-bisphosphate aldolase; P9WQA3; purified M. tuberculosis FBA, fluorescence read-out; inhibition, % at 1 µM; 360,000 compounds, 2.3% hits; AID 588726; in the data active means inhibition above about 27%;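 further: 0% = vehicle and 100% = reference inhibitor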
Target sequence (P9WQA3 whole entry, looked up): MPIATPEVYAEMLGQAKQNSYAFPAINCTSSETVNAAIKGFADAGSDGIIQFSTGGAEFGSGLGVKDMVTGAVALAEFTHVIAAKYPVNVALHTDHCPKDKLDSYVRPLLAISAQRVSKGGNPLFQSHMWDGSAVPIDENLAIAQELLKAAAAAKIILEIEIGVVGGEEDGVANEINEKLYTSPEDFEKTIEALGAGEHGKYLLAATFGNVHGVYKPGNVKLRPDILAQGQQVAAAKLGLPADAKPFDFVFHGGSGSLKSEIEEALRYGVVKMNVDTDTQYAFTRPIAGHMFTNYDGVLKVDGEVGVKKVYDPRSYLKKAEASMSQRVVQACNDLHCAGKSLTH
Mtb hypoxia rep: inhibitors of hypoxia-regulated fluorescent reporter in Mycobacterium tuberculosis. M. tuberculosis hypoxia-regulated fluorescent reporter, fluorescence. fluorescence inhibition, % (no concentration beside the values). 300,000 compounds, 0.1% hits. AID 1159583; in the data active means fluorescence inhibition mostly above about 23%, no sharp cut-off; inactive means mostly below about 17%
Active calls of the source: *; / = no result shown; + = active, no number. Shown are actives, neighbours in structure and some others; about 3.6% of the full set was active somewhere.

SMILES	GDH-TPI inh	Mtb betalactam	DUSP3 inh	FBA Mtb inh	Mtb hypoxia rep
CCN1CC2C3C(=O)N(C)C(=O)C3[C@](C)(C1=O)N2C(=O)c1ccccc1 (stereo partly specified)	/	/	/	/	1
COC(=O)C1=CC(C(=O)OC)C2C3=C(C(=O)[C@]2(C)NC(=O)c2ccccc2)C(C)n2c(=O)n(-c4ccccc4)c(=O)n2C3C1 (stereo partly specified)	/	/	/	/	12
O=C(NN=Cc1ccc(Br)o1)c1ccc2c(c1)OCCO2	/	/	/	/	10
O=C1CC(C(=O)Nc2ccc(Br)cc2)S/C(=N\N=C\c2ccco2)N1 (stereo unspecified)	52*	7	16	0	/
CCCCOc1ccc(NC(=O)Nc2nnc(C)s2)cc1	-16	8	57*	-3	/
COCC(C)OC(=O)c1c(N)n(Cc2ccco2)c2nc3ccccc3nc12 (stereo unspecified)	12	0	-23	130*	/
CCn1c(=S)sc2c(=O)n(-c3ccccc3)c(SCC(=O)NCc3ccco3)nc21	38*	/	19	0	0
Cc1ccc(OCc2nc(C#N)c(NCc3ccco3)o2)cc1	5	12	0	1	/
O=C(NCC1CC1)C1Cc2c(-c3cccc(F)c3)ccnc2O1 (stereo unspecified)	10	/	/	2	/
COC(=O)c1sccc1-c1ccc(C(=O)Nc2cccnc2)o1	34*	-20	29	1	4
CC(C)C(C(=O)O)N1C(=O)/C(=C/C=C/c2ccco2)SC1=S (stereo unspecified)	12	0	52*	-3	-10
FC(F)(F)c1ccc(Cl)c(NC(=S)NN=Cc2ccccc2Cl)c1	/	/	/	/	6
O=[N+]([O-])c1ccc(O)c(C2=NNC(c3ccccc3F)C2)c1 (stereo unspecified)	36*	-2	21	8	14
COC(=O)C1=CC(C(=O)OC)C2C3=C(C(=O)[C@@]2(C)NC(=O)c2ccccc2)C(c2ccccc2)C2C(=O)NC(=O)C2C3C1 (stereo partly specified)	/	/	/	/	-3
CCOC(=O)N1CCC(NC(=O)c2ccc3c(c2)N(C)CCS3)CC1	16	-6	-14	114*	-4
COc1ccc(C2CC(=O)C=C(c3cc(Cl)ccc3OC)C2)cc1 (stereo unspecified)	/	/	/	/	4
CC(=O)N1C(Cc2ccccc2)C=C[C@]1(C)C(=O)NCCN1CCOCC1 (stereo partly specified)	/	/	/	/	5
O=C1CCC(O)CCN1C(CSc1ccc(Br)cc1)Cc1ccccc1 (stereo unspecified)	/	/	/	/	10
CCCOC(=O)C1C2C=C[C@]3(CN(CC4CCCO4)C(=O)C13)O2 (stereo partly specified)	/	/	/	/	9
O=C(NCCNc1ccnc2cc(Cl)ccc12)c1ccccc1F	43*	0	19	6	3
Cc1cc(=O)oc2cc(NC(=O)CC3(CC(=O)O)CCCC3)ccc12	20	-9	13	+	-2
N#CCOC(=O)/C=C/c1ccc2c(c1)OCO2	38*	/	6	13	-1
Cn1c2ccccc2c2nnc(SCC(N)=O)nc21	14	4	/	-1	15
COc1ccc(OC)c2sc(N(CCN(C)C)C(=O)/C=C/c3cccs3)nc12	33*	85	1	4	/
OCCN(CCO)c1cc2c3ccccc3ccc2c2ccccc12	2	/	/	131*	3
SMILES	GDH-TPI inh	Mtb betalactam	DUSP3 inh	FBA Mtb inh	Mtb hypoxia rep
Cc1cc(C)nc(NN=C/C=C/c2ccccc2)n1	/	/	/	/	14
COc1cc(/C=N/NC(=O)c2cc(C3CC3)[nH]n2)ccc1O	44*	1	4	-3	/
CC#CCN1c2ccccc2[C@]23CC(C(=O)OC)N(C(=O)c4ccco4)C2=NC(C(=O)OC)=C(C(=O)OC)C13 (stereo partly specified)	/	/	/	/	16
CC[C@@]12C(=O)N(c3cccc(Br)c3)C(=O)N1C(c1cccc(C)c1)C1C(=O)N(Cc3ccccc3)C(=O)C12 (stereo partly specified)	/	/	/	/	3
COc1ccc(OC)c(CN2CCN(Cc3cc(=O)oc4cc(O)ccc34)CC2)c1	11	25	-15	115*	-2
CC(=O)NS(=O)(=O)c1ccc(NC(=O)/C=C/c2cn(-c3ccccc3)nc2-c2ccccc2)cc1	43*	36	26	-4	-1
Cn1c2ccccc2c2nnc(SCC(=O)Nc3cccc(O)c3)nc21	35*	-6	-4	1	1
c1ccc(-c2ncc(-c3ccn[nH]3)s2)cc1	15	-1	18	139*	18
CCOC(=O)c1cc(OC)c2cccc(CN3CCC(C)(C(=O)NCCOC)C3)c2c1 (stereo unspecified)	20	/	/	28*	/
CC(C)C(C(=O)N1CCNCC1)n1cc(CCO)nn1 (stereo unspecified)	/	/	/	/	-6
CCCCCCSc1ccc(C2C3C(=O)N(CC)C(=O)C3[C@]3(C(=O)OC)CCCCN23)cc1 (stereo partly specified)	/	/	/	/	12
COc1ccc(-c2nc(-c3cccc(C)c3)no2)cc1OC	11	/	-9	0	7
COc1ccc(OC)c(-c2cc(-c3cccnc3)nc(N)c2C#N)c1	28	1	8	0	/
COc1ccc2[nH]c3c(c2c1)CCn1c-3nc2ccccc2c1=O	59*	-1	13	16	/
O=C(NN=Cc1cccc([N+](=O)[O-])c1)C1CC(=O)N(c2ccc(Br)cc2)C1 (stereo unspecified)	/	/	/	/	1
CCOC(=O)N1CCC(NC(=O)c2ccc3c(c2)N(Cc2ccc(C)cc2)CCS3)CC1	-3	6	-6	19	0
Cn1c(C(=O)N2CCC(C(=O)N3CCOCC3)CC2)cc2sccc21	6	-3	53*	0	4
O=C(CCN1CCN(C(c2ccccc2)c2ccccc2)CC1)NN=Cc1ccc(O)cc1O	/	/	/	/	5
COc1ccc(C=NNC(=O)c2ccc(NC(C)=O)cc2)cc1COc1ccc(F)cc1F	/	/	/	/	-6
CCN(CC)c1ccc(/C=N/NC(=O)c2cccc(S(=O)(=O)N3CCOCC3)c2)cc1	32*	1	-4	0	/
C(=Cc1sc(Nc2ccccc2)n[n+]1-c1ccccc1)c1ccccc1	/	/	/	/	10
Cc1ccc(C)n1-c1nccc(-c2ccco2)n1	6	2	-12	158*	7
COC(=O)c1ccc(C=NNC(=S)NCCN2CCOCC2)cc1	/	/	/	/	2
O=C(NC1CC1)C1=CC(c2c[nH]c3ccccc23)CC(OCCCCO)O1 (stereo unspecified)	/	/	/	/	3
COc1ccc(N/N=C(\C#N)C(N)=O)cc1	20	-3	22	-5	/
CCOC(=O)c1cc2c(=O)n3ccccc3nc2n(Cc2ccc(Cl)cc2)c1=N	5	/	/	20	6
CCOC(=O)N1CCN(C(=O)CCSc2ccccc2)CC1	-2	-4	30	123*	5
O=C1OC(c2ccc(Br)cc2)=N/C1=C\N1CC2CC(C1)c1cccc(=O)n1C2 (stereo unspecified)	56*	-5	8	-4	0
